Bioassay records (PubChem)
Compounds with a hit are over-represented: about 4.1% of the library has one in this group of screens.
Nox1 inh – inhibitors of human NADPH oxidase 1 (Nox1). inhibition, % at 6.7 µM. Q9Y5S8. 16,000 compounds, 0.81% hits. AID 1792. HT29 cells, luminol chemiluminescence ROS
S1P1 agonist – S1P1 (human) receptor agonism. activation, % at 4.5 µM. P21453. 16,000 compounds, 1.5% hits. S1P1 agonist cell-based reporter assay; in the data active = activation above about 80%
rat GALR2 ag – agonists of rat galanin receptor 2 (GALR2); O08726; 16,000 compounds, 0.5% hits; activation, % at 10 µM; cell-based GALR2 agonist screen; in the data active = activation above about 15%
PME-1 Maybr inh – PME-1 (human) inhibition, Maybridge primary screen; Q9Y570; recombinant PME-1, FP-Rh probe fluorescence polarization; inhibition, % at 9 µM; 16,000 compounds, 0.5% hits; AID 2291; in the data active = inhibition above about 30%
Target sequence (Q9Y570 whole entry, looked up): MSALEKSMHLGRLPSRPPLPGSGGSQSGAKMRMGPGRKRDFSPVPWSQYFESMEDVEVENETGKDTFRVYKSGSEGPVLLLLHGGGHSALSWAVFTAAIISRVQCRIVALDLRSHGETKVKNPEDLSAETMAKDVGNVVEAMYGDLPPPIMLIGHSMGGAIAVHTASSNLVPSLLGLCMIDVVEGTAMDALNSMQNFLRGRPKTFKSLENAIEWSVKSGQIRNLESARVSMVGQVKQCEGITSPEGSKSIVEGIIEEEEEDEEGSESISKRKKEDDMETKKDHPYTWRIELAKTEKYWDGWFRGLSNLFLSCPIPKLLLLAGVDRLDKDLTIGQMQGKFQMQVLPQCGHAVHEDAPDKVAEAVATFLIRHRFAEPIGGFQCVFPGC
luminol inh ctr – counter-screen for Nox1 inhibitors: inhibitors of luminol chemiluminescence; AID 1823; HRP/luminol/H2O2 chemiluminescence counterscreen; inhibition, % at 6.7 µM; 16,000 compounds, 0.4% hits; also: reference of the scale not given here
NOTCH agonist – NOTCH pathway agonism; NOTCH signaling luciferase reporter cells, luminescence; activation, % at 2.5 µM; 15,000 compounds, 0.4% hits; AID 434982; in the data active = activation above about 2.2%
Of the large screens only hits and unclear results are named; the others gave an inactive call. Rule as the data show it, unless noted: active = inhibition above about 75%; inactive = the rest.

CCNC(=O)/C(C#N)=C/c1ccc([N+](=O)[O-])s1	none
COC(=O)C1=C(Nc2ccc(O)cc2)CSC1	Nox1 inh 99
CCOC(=O)c1c(C)csc1NC(=O)Nc1c(Cl)cccc1Cl	none
Cc1onc(-c2c(F)cccc2Cl)c1C(=O)Oc1ccccc1	S1P1 agonist 95.4
O=C(c1ccccc1C(F)(F)F)N1CCCN(CCc2ccccc2)CC1	none
Cc1ccnc(-n2c(=S)[nH]c3sc(C)c(C)c3c2=O)c1	luminol inh ctr 100
Cc1cc(C)n(-c2ncnc3c2nnn3Cc2ccccc2Cl)n1	none
O=C1C=CC(=O)N1CCc1ccccc1	Nox1 inh 100
c1cc(-c2ccncc2)ccn1	none
COc1ccc(-c2cc(C(F)(F)F)n3nc(-c4ccco4)cc3n2)cc1OC	rat GALR2 ag 26.9
CC1CN(c2ccc(NC(=S)NN)cc2)CC(C)O1 (stereo not drawn)	Nox1 inh 101.7
CC(C)(C)C(C)(C#N)Nc1ccc(Cl)cc1 (stereo not drawn)	rat GALR2 ag 45
COc1cc(Cl)ccc1N/N=C(\C#N)C(N)=O	none
CCOc1ccccc1Nc1n[nH]c(=S)s1	Nox1 inh 88.5
O=C(N/N=C/c1ccc(O)cc1)N/N=C/c1ccc(O)cc1	Nox1 inh 96.2
S=c1[nH]cc(-c2ccc(Br)cc2)[nH]1	Nox1 inh 97.7
N#Cc1cccc(Oc2ccc(S(=O)(=O)NC3CCS(=O)(=O)C3)cc2)c1Cl (stereo not drawn)	none
CC(C)(O)C#Cc1ccc(/C=N/O)cc1	none
Cc1cc(N=Nc2ccc(Cl)cc2)cc(CN2CCOCC2)c1O	S1P1 agonist 95
N#CC(C#N)=NNc1ccc(F)cc1F	S1P1 agonist 105
CC1=NN(C(N)=O)C2(O)CC3C(C12)C3(C)C (stereo not drawn)	none
COc1ccc(-c2nc(-c3cccc(C)c3)no2)cc1OC	S1P1 agonist 96.8
CCOC(=O)C(=CNc1cc(C(F)(F)F)ccc1Cl)C(=O)OCC	none
CC(C)n1cc(-c2nc(C(=O)NNC(=O)C(C)(C)C)cs2)c(=O)n(Cc2ccccc2)c1=O	none
CC(C)S(=O)(=O)/C(C#N)=C/Nc1ccc(Cl)cc1	none
Nc1ccccc1Sc1ccc(-c2cnc3ccccc3n2)cc1[N+](=O)[O-]	luminol inh ctr 98
CSC(=NCc1c(N(C)C)cccc1N(C)C)NS(=O)(=O)c1ccccc1	S1P1 agonist 94.8 (no result: NOTCH agonist)
C(=NC1CC1)c1ccc(-c2ccccc2)cc1	none
O=S1(=O)CCC(NS(=O)(=O)c2ccc3c(c2)CCO3)C1 (stereo not drawn)	none
CCS(=O)(=O)c1ccc(O)c(NC(=O)c2ccccc2C(=O)O)c1	Nox1 inh 95.7
CCn1c(=S)[nH]c2sc(C)c(C)c2c1=O	luminol inh ctr 90
O=C(CC1C(=O)NCCN1C(=O)c1c(F)cccc1Cl)Nc1cc(Cl)ccc1Cl (stereo not drawn)	none
O=C(/C=C/c1cc(-c2ccccc2)c(C(F)(F)F)s1)c1cccs1	S1P1 agonist 100.5 (no result: NOTCH agonist)
Cc1noc(C)c1S(=O)(=O)Nc1ccc(N2CCN(C(=O)OC(C)(C)C)CC2)nc1	none
CC1C(c2ccccc2)OCCN1C(=S)Nc1ccc(S(=O)(=O)N2CCCCC2)cc1 (stereo not drawn)	none
N#Cc1c(N)nc2[nH]c(=S)[nH]c(=O)c2c1-c1ccc([N+](=O)[O-])cc1	luminol inh ctr 83.8
O=C(C1Cc2ccccc2C1)N1CCOCC1	none
COc1ccc(-c2nc(-c3ccc(OS(=O)(=O)N(C)C)cc3)no2)cc1OC	S1P1 agonist 107.3
O=C1CSCC(=O)N1c1csc(C(F)(F)F)c1-c1ccccc1	S1P1 agonist 100.0
CCOc1ncnc2c1nnn2Cc1ccccc1Cl	rat GALR2 ag 20.3
Cc1nn(C(=O)c2ccccc2)c(C)c1Oc1ccc(Cl)cc1	NOTCH agonist 3.9
Clc1ccccc1Cn1nnc2c(N/N=C/c3cccs3)ncnc21	none
CCOc1c(NN(C)C)c(=O)c1=O	luminol inh ctr 102.3
COc1ccc(-c2cc(C(F)(F)F)nc(N)n2)cc1	none
N#C/C(=N\Nc1ccc(C(F)(F)F)cc1)S(=O)(=O)c1cccs1	S1P1 agonist 110.4
O=c1c2cc([N+](=O)[O-])ccc2oc2ncccc12	NOTCH agonist 3.0
NC(=O)C1CCN(C(=O)/C=C/C(=O)O)CC1	none
Cc1nc(C(F)(F)F)ccc1C(=O)N1CCN(c2nc3ccc(Cl)cc3s2)CC1	S1P1 agonist 87.9
COc1ccc(Cl)cc1NC(=O)Nc1ccc(N(C)C)cc1	Nox1 inh 99
COc1nc(NNC(=O)NS(=O)(=O)c2ccccc2Cl)nc(OC)n1	Nox1 inh 78
O=c1nc2sc3ccccc3n2c(=O)n1-c1ccccc1	none
CC(C)OC(=O)Cc1csc(-c2ccc(Cl)cc2)n1	none
Cc1ncc(CSc2nc3ccc(C(F)(F)F)cc3[nH]2)c(CO)c1O	luminol inh ctr 87.7
Oc1ccccc1N=CC=Nc1ccccc1O	Nox1 inh 96.1
CCc1nc2ccccc2nc1N1CCCC1	none
CN=C(C)/C(C(=O)OC)=C(/O)c1cccs1	none
COC(=O)c1cccc(NC(=O)NC(=O)c2cccs2)c1	rat GALR2 ag 16.2
c1csc(-c2nn[nH]n2)c1	NOTCH agonist 2.9
Cn1c(Sc2ncnc(Sc3nnc(C(F)(F)F)n3C)c2[N+](=O)[O-])nnc1C(F)(F)F	luminol inh ctr 101.2
CCOC(=O)c1cnc2cc(-c3ccccc3)nn2c1C	none
Cn1cc(C(=O)O/N=C(\N)c2ccc(C(C)(C)C)cc2)c(C(F)(F)F)n1	S1P1 agonist 100.0
O=C(NNS(=O)(=O)c1cc(Cl)c(Cl)cc1Cl)c1cccnc1	none
O=C(COc1ccc(C2SCCS2)cc1)Nc1cc(Cl)cc(Cl)c1	PME-1 Maybr inh 123.6
CSc1sc(C2=NNC(O)(C(F)(F)F)C2)c2c1C(=O)CCC2(C)C (stereo not drawn)	PME-1 Maybr inh 36
COC(=O)c1ccc(CS(C)(=O)=O)cc1	none
Cc1cc(I)c[nH]c1=O	none
N#C/C(=C\c1cccc([N+](=O)[O-])c1)c1cccc(C(F)(F)F)c1	none
CSC(=NCCSC(C)(C)C)NS(=O)(=O)c1ccccc1	none
COc1ccc(CCN2C(=O)CCC(C(=O)O)C2c2cc(OC)c(OC)c(OC)c2)cc1OC (stereo not drawn)	S1P1 agonist 116.4
CN(C)/C=C(\C#N)S(=O)(=O)/C(C#N)=C/N(C)C	none
ONC=NCc1ccccc1OC(F)(F)F	none
N#C/C(=C\c1c(Cl)cccc1Cl)C(=O)Nc1ccc(F)c(Cl)c1	rat GALR2 ag 20.2
N#C/C(=C\c1cc(Br)cs1)C(=O)c1cccs1	none
COC(=O)c1sc(C(F)(F)F)c(-c2ccccc2)c1N	S1P1 agonist 98.3
CC(=O)Nc1sc(=Nc2ccc(C)c(C)c2)n(C(C)=O)c1-c1ccc2c(c1)OCO2	PME-1 Maybr inh 35
O=C(OCCCCCOc1ccc(Cl)cc1)c1ccco1	none
